# Screening results deposited in PubChem BioAssay by National Center for Advancing Translational Sciences (NCATS).
# This is a sample that favours compounds with a hit; in the whole collection about 1% have one here.
# gsp agonist: activates gsp, the McCune-Albright syndrome mutation. Potency, µM (series often up to 76.9 µM), inactives show top-dose activation (cAMP increase), most hits filed as activators. hit rate 0.13% among 340,000. gsp mutant cells, cAMP HTRF, 30 min; active = well fitted activation curve with a large enough effect; inconclusive = small, poorly fitted or top-dose-only effect, or another doubt; inactive = no such curve, though single readings can be large or run the other way; cell line not stated here;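 also: phosphodiesterase inhibitor Ro 20-1724 added with compounds to block cAMP breakdown; potency is read from the fitted curve at half-maximal effect; nearly all actives have a fitted effect of over 60% in size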
#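 Cells stably selected in G418 were plated at 2000/well, grown 16-24 hr, then given compounds in DMSO with the PDE inhibitor […] (300 uM solution added) for 30 min at 37C; cAMP was read by HTRF.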
# RXFP1 antagonist: blocks the human relaxin receptor RXFP1; AID 1259400; HEK293-RXFP1, relaxin-stimulated cAMP HTRF, 30 min; hits give low values; activity change, negative = inhibition, % at 57.5 µM; Q9HBX9; hit rate 0.59% among 350,000;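 active = activity change of -60% or lower, but not beyond a set lower limit; inconclusive = change between -60% and -40%, or beyond the set limit; inactive = change above -40%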; also: % is scaled to controls: 0 for no effect and ±100 for the full control effect
# Target sequence (Q9HBX9 whole entry, looked up): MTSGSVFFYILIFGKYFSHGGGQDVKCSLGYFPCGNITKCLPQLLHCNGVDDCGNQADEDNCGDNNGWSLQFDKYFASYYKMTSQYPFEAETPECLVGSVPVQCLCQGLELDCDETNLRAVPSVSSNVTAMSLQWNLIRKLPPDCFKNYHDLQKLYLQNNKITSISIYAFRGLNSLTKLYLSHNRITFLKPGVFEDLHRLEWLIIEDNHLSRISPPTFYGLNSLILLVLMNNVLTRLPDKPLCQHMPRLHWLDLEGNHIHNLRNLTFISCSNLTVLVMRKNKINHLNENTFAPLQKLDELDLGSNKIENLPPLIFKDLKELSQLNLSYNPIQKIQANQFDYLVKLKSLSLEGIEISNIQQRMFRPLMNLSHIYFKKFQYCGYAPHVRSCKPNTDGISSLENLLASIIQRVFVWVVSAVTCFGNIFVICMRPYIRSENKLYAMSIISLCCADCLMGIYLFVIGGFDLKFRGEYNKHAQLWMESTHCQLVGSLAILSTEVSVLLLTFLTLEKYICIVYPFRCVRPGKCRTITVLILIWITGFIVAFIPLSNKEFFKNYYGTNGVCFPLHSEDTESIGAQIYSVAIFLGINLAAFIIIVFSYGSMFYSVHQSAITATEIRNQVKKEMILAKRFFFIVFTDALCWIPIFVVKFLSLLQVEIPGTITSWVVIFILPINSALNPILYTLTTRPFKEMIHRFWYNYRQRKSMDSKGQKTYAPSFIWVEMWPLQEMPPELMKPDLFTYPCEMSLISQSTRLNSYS
# PTHR1 ag: PTHR1 (human) receptor agonism; hit rate 0.075% among 410,000; HEK293 GP2 PTHR1 cells, GloSensor cAMP luminescence, 1 h; Potency, µM (series often up to 115 µM), inactives show top-dose activation, actives largely listed as activators; Q03431; also: potency is read from the fitted curve at half-maximal effect; nearly all actives have a fitted effect of over 55% in size
#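 HEK-293-derived GP2 cells expressing PTHR1 and a GloSensor cAMP reporter, 3,000/well, plated overnight, given luciferin plus IBMX (each 0.5 mM as added) for 1 h at 37 °C, then compound for 1 h at 37 °C. Luminescence was read after 15 min at room temperature.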
# RXFP1 agonist: agonists of human relaxin receptor RXFP1 | Q9HBX9 | HEK293T-RXFP1 cAMP TR-FRET, 30 min; response scale: percent of porcine relaxin response, buffer zero | Potency, µM (doses to about 57.5 µM), inactives show top-dose activation, hits mostly activators | hit rate 0.3% among 370,000; also: potency is read from the fitted curve at half-maximal effect; % is scaled to controls: 0 for no effect and ±100 for the full control effect; nearly all actives have a fitted effect of over 60% in size
#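 Agonist response is measured as cAMP accumulation in an RXFP1-transfected HEK293T line under PDE4 inhibition. Values are scaled between buffer-only and 29 nM porcine relaxin, and EC50s come from standard Hill equation fits.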
# gsp antag: gsp mutant antagonism | AID 624288 | Potency, µM (top dose mostly 76.9 µM), for the others: at the highest dose activity change, negative = inhibition, usual class: inhibitors | gsp-mutant cells, cAMP HTRF, 30 min | hit rate 0.4% among 340,000; calls by dose curve; cell line not stated here;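 also: intracellular cAMP measured with PDE inhibitor Ro 20-1724 present during compound exposure; potency is read from the fitted curve at half-maximal effect; % is scaled to controls: 0 for no effect and ±100 for the full control effect; nearly all actives have a fitted effect of over 65% in size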
#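 HTRF cAMP read-out (cAMP-d2 plus anti-cAMP antibody-K in lysis buffer, 30 min RT). Before lysis, cells are exposed to compounds with […] for 30 min at 37C in DPBS containing Ca/Mg, BSA and Tween 20.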
# Starred values were filed as active, the others as inactive; i = inactive; ? = inconclusive; · = not tested or not shown; [ ] = another dose, or the depositor's remark. Unless noted, calls follow the shape of the dose curve; as a rule, active = well fitted curve in the direction sought with a large enough effect; inconclusive = small, poorly fitted or top-dose-only effect, or another doubt; inactive = no such curve, though single readings can be large; an effect the other way counts as inactive or inconclusive.
SMILES,gsp agonist,RXFP1 antagonist,PTHR1 ag,RXFP1 agonist,gsp antag
CCn1c2ccccc2c2cc(CN3CCN(Cc4cc(OC)c(O)c(OC)c4)CC3)ccc21,·,-67*,-13%,3%,·
CCc1ccc(CN(Cc2ccco2)C(=O)c2ccc(C)cc2)cc1,·,-68*,-5%,-1%,·
COc1ccc(NC(=O)C(C(C)C)N2Cc3ccccc3C2=O)cc1 (centres undefined),·,4,i,-3%,·
CCOc1cccc(C(=O)N(Cc2ccc(C)o2)C2CCS(=O)(=O)C2)c1 (centres undefined),·,4,-29%,-1%,·
O=C(Nc1ccc(F)cc1)c1nc(S(=O)(=O)Cc2ccccc2)ncc1Cl,-37%,-105*,-22%,-2%,40µM*
COC(=O)c1ccc(NC(=O)c2c(NCc3ccc(OC)c(OC)c3)sc3c2CCCC3)cc1,·,-18,-20%,0%,·
O=P(O)(O)OC[C@@H](O)CO,·,3,·,·,·
CCc1sc(C(=O)Nc2ccc3c(c2)OCO3)cc1C,-9%[15.4 µM],-63*,-23%,·,-4%
O=C(Nc1ccc(Cl)cc1)c1cc2c(cc1O)[nH]c1ccccc12,-6%[15.4 µM],-64*,-37%,5%,35µM*
O=C(Nc1ccc2nc(SCC(=O)N3CCOCC3)sc2c1)c1ccc(F)cc1,·,-30,-24%,8%,·
CC(=O)C1=C(c2ccc(Cl)c(Cl)c2)N(C(C)=O)n2c(C)nnc2S1,·,-84*,i,5%,·
O=[N+]([O-])c1c(NCCCO)cc(Sc2nc3ccccc3s2)c2nonc12,-10%,-73*,0%,-1%,9%
Cc1cc(/C=C2\SC(=S)NC2=O)c(C)n1-c1cccc(O)c1,-2%,-15,-3%,1%,-24%
Cc1ccc(C(=O)/C=C/C(=O)c2ccc(C)cc2)cc1,4%[15.4 µM],-67*,-34%,-2%,2%
COc1cc(/C=N/NC(=O)c2ccncc2)ccc1OCC(=O)Nc1ccccc1,-1%,-74*,i,-2%,-16%
COC(=O)CSc1nc(N)c(C#N)c(-c2ccc(O)cc2)c1C#N,14%,31,-1%,23%,-9%
COc1ccccc1NS(=O)(=O)c1cc(NC(=O)c2ccc(Cl)nc2)ccc1Cl,1%[15.4 µM],-19,-2%,0%,32µM*
Fc1ccc(Nc2nc3nonc3nc2Nc2cccc(C(F)(F)F)c2)cc1,·,-74*,-37%,0%,·
Cc1cc(C)c(NC(=O)c2cc(CN3CCOCC3)on2)c(C)c1,·,-3,i,-2%,·
N#C/C(=C(/O)c1ccc2c(c1)OCO2)c1nc2cc(C(F)(F)F)ccc2s1,-3%,-1,-30%,1%,35µM*
C/C(=N\NC(=O)c1ccc(-c2ccccc2)cc1)C1C(=O)c2ccccc2C1=O,3%,-7,i,0%,28µM*
Cc1ccc(Oc2ccc3c(c2)C(=O)N(c2ccc(S(=O)(=O)Nc4nccs4)cc2)C3=O)cc1,38%,-107*,-27%,0%,?
COc1ccc(C(O)(CCC(C)C)C(CN2CCOCC2)c2ccccc2)cc1 (centres undefined),-35%,?,-33%,5%,-25%
Cc1cc(C)cc(NC(=O)Nc2ccc3c(c2)N(C)C(=O)CS3)c1,-12%,·,-58%,-2%,?
Cc1c(Cl)cccc1NC(=O)CSc1nc2ncccc2o1,·,19,?,-1%,·
O=C(c1ccc(Cl)c([N+](=O)[O-])c1)N1CCN(S(=O)(=O)c2ccc(Cl)cc2)CC1,4%,1,-22%,-1%,?
COc1ccc(C(=O)NCC(=O)N=Nc2c(O)n(Cc3ccccc3)c3ccccc23)cc1OC,10%[15.4 µM],?,-12%,-1%,11µM*
O=C(O)CCC(=O)N1N=C(c2ccccc2)CC1c1ccc(Br)cc1 (centres undefined),6%[15.4 µM],-2,i,-1%,40µM*
OC(CNCc1ccc(-c2ccccc2)cc1)c1ccccc1 (centres undefined),3%[15.4 µM],-61*,i,2%,14%
